The source made the active and inactive calls. Unless noted, how the calls were made is not given here.
Experiments:
[1] = A549 cell viability effects, profiling panel, calcein-AM fluorescence, 48 h, basal (AID 1162); details: higher = more signal; further: test concentration not given here
[2] = adipocyte viability effects, profiling panel, cell-based, 3T3-L1 adipocytes, calcein-AM fluorescence, 48 h, basal (AID 1163); details: 3T3-L1 adipocytes viability, higher = more signal; further: test concentration not given here
[3] = HepG2 cell viability effects, profiling panel, calcein-AM fluorescence, 48 h, basal (AID 1164); details: higher = more signal; further: test concentration not given here
[4] = MM1S cell viability effects, profiling panel, calcein-AM fluorescence, 48 h, basal (AID 1165); details: higher = more signal;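 further: viability of MM1S multiple myeloma cells under basal unstimulated conditions; test concentration not given here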
[5] = basal RPMI8226 viability, no added stimulus, profiling panel, cell-based, calcein-AM fluorescence, 48 h, PK04 Diversity Set (AID 1166); details: RPMI8226 myeloma viability, higher = more signal;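 further: cells grown under basal conditions without added stimulus; test concentration not given here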
[6] = basal HepG2 mitochondrial membrane potential changes, profiling panel, cell-based, JC-1 fluorescence, 24 h, 100 nL compound (AID 1167); details: higher = more signal; further: test concentration not given here
[7] = basal 3T3-L1 adipocyte mitochondrial potential changes, profiling panel, cell-based, JC-1 fluorescence, 3T3-L1 adipocytes, 24 h, 100 nL compound (AID 1168); details: JC-1 mitochondrial fluorescence, higher = more signal, called active from +8 up or from −8 down; further: test concentration not given here
[8] = basal RPMI8226 mitochondrial membrane potential changes, profiling panel, cell-based, JC-1 fluorescence, 24 h, 100 nL compound (AID 1169); details: RPMI8226 myeloma, JC-1 mitochondrial potential fluorescence, higher = more signal; further: test concentration not given here
[9] = basal MM1S mitochondrial membrane potential changes, profiling panel, cell-based, JC-1 fluorescence, 24 h, 100 nL compound (AID 1170); details: higher = more signal; further: test concentration not given here
[10] = A549 lung cancer cell viability effects, profiling panel, resazurin fluorescence, 24 h, PK04 Diversity Set (AID 1171); details: higher = more signal, called active from +8 up or from −8 down; further: test concentration not given here
[11] = HepG2 liver cancer cell viability effects, profiling panel, resazurin fluorescence, 24 h, PK04 Diversity Set (AID 1172); details: higher = more signal; further: test concentration not given here
[12] = basal S. cerevisiae growth modulation, no modifier, primary screen, OD600, strain BY4716, 24 h, basal condition (AID 1173); details: OD600, 24 h, higher = more signal, called active from +8 up or from −8 down
[13] = MM1S myeloma cell viability, profiling panel, resazurin fluorescence, basal, 24 h, PK04 Diversity Set (AID 1174); details: higher = more signal, called active from +8 up or from −8 down;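 further: MM1S multiple myeloma cell line; test concentration not given here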
[14] = target: Dihydroorotate dehydrogenase (quinone), mitochondrial (Plasmodium falciparum (isolate 3D7)) (UniProt Q08210); test: PfDHODH enzyme inhibitors, primary screen, biochemical, C-terminal His tag, absorbance 600 nm (AID 1175); details: DCIP absorbance 600 nm, higher = more signal, called active from +8 up or from −8 down;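 further: recombinant parasite enzyme with a five histidine tag at its C terminus; test concentration not given here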
Sequence of Dihydroorotate dehydrogenase (quinone), mitochondrial (Plasmodium falciparum (isolate 3D7)) (Q08210 whole entry, looked up): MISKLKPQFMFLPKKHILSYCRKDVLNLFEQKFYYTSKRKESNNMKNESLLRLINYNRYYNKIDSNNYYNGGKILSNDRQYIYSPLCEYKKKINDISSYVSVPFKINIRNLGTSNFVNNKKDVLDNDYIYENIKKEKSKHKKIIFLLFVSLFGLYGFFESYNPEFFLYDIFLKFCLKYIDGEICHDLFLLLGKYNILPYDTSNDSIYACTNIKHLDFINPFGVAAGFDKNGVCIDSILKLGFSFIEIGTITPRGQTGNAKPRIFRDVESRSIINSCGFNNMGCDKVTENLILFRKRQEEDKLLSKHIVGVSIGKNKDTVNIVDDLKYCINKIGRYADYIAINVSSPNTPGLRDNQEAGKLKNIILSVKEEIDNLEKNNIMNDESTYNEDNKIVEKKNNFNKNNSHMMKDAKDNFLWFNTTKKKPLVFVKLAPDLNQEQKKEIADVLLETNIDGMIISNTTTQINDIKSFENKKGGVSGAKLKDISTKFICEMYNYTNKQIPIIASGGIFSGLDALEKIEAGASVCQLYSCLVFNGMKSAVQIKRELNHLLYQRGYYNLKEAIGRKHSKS

[15] = P. aeruginosa biofilm formation inhibitors, primary screen, strain PAO1, LB-PBS medium, absorbance 600 nm (AID 1176); further: test concentration not given here; details: P. aeruginosa PAO1 growth/biofilm, A600, 12 h; higher = more signal
[16] = S. cerevisiae RM11-1a growth modifiers, primary screen, strain RM11-1a, OD600, basal, 24 h (AID 1177); details: OD600, 24 h, higher = more signal, called active from +8 up or from −8 down;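 further: cultures grown under basal conditions with no added stressor; test concentration not given here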
[17] = E. coli acrAB mutant growth effects, primary screen, E. coli filamentation inducers, strain DRC39, OD650, 24 h (AID 1178); details: higher = more signal, called active from +8 up or from −8 down;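 further: growth measured as culture turbidity by optical density at 650 nm; test concentration not given here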
[18] = E. coli acrAB mutant growth effects, primary screen, E. coli filamentation inducers, strain DRC39, OD650, 48 h (AID 1179);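 further: screen aims at cell division blockers that make cells filament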; details: E. coli DRC39 delta-acrAB growth, higher = more signal, called active from +8 up or from −8 down
[19] = RPMI8226 myeloma cell viability, profiling panel, resazurin fluorescence, basal, 24 h, PK04 Diversity Set (AID 1180); details: higher = more signal;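 further: RPMI8826 multiple myeloma cell line at 5000 cells per well; test concentration not given here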
[20] = target: E3 ubiquitin-protein ligase XIAP (Homo sapiens) (UniProt P98170); test: XIAP binders, primary screen, biophysical, small-molecule microarray, fluorescence 635 nm (AID 1181); details: small-molecule microarray binding, higher = more signal;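 further: score merges 667 nm emission and signal to noise over triplicate slides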
Sequence of E3 ubiquitin-protein ligase XIAP (Homo sapiens) (P98170 whole entry, looked up): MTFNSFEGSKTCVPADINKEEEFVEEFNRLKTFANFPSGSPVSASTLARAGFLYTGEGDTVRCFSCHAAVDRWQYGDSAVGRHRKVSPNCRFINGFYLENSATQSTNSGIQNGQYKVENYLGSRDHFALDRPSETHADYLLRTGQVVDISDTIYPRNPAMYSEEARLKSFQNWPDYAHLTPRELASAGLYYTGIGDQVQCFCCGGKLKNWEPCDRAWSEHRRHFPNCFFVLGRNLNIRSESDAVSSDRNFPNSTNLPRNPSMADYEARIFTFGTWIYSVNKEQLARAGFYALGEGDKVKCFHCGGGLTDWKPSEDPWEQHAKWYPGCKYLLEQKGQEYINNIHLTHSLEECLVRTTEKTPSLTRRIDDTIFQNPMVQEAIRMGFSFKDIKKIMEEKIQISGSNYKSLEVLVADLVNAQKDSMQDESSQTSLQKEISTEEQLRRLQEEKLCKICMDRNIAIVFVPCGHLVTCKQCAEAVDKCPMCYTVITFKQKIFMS

Structure (SMILES) | z-score [1] | z-score [2] | z-score [3] | z-score [4] | z-score [5] | z-score [6] | z-score [7] | z-score [8] | z-score [9] | z-score [10] | z-score [11] | z-score [12] | z-score [13] | composite z-score [14] | z-score [15] | z-score [16] | z-score [17] | z-score [18] | z-score [19] | composite z-score [20]
COCCCNC(=O)[C@@]1(Cc2ccccc2CN=[N+]=[N-])N=C(c2ccc(OCCCO)cc2)O[C@H]1c1ccccc1N=[N+]=[N-] | -0.121 | -0.0406 | 0.35 | -1.34 | -3.87 | 1.36 | 1.98 (inactive) | -1.06 | -0.156 | -1.47 (inactive) | -0.208 | -0.255 (inactive) | -1.18 (inactive) | 1.13 (inactive) | 0.413 (inactive) | 0.587 (inactive) | 1.86 (inactive) | 1.08 (inactive) | -2.65 | -0.0592
C=CCC(OC(C)=O)[C@@H]1[C@@H](N(Cc2ccc(-c3cccc(C(F)(F)F)c3)o2)C(=O)c2cccc3ccccc23)c2cc(OCCCO)ccc2N1C(=O)c1ccc(-c2ccccc2)cc1 (stereo not given in full) | 0.558 | 0.865 | -0.382 | -1.04 | -1.23 | 2.41 | -2.44 (inactive) | 0.00531 | 0.988 | -0.93 (inactive) | -1.02 | -0.0033 (inactive) | -1.1 (inactive) | 0.821 (inactive) | -0.416 (inactive) | 0.0679 (inactive) | 0.147 (inactive) | -0.241 (inactive) | -0.851 | -0.031
C=CCC(OC(C)=O)[C@@H]1[C@@H](N(Cc2cccc3ccccc23)C(=O)c2ccc(C)cc2)c2cc(OCCCO)ccc2N1C(=O)c1ccc2ccccc2c1 (stereo not given in full) | 0.93 | 1.08 | 2.15 | 0.577 | 0.12 | 2.37 | 0.658 (inactive) | 0.102 | -0.796 | 0.912 (inactive) | 0.924 | -0.0786 (inactive) | 1.27 (inactive) | -1.86 (inactive) | 0.101 (inactive) | -1.7 (inactive) | 1.24 (inactive) | 1.8 (inactive) | 1.04 | -0.152
O=C1C2C=CC(C(O)c3ccccn3)N(Nc3ccccc3)C2C(=O)N1c1ccccc1 (stereo not given) | 0.312 | -1.46 | 0.593 | 0.111 | -0.0462 | -0.568 | -0.467 (inactive) | -0.234 | -1.11 | -0.752 (inactive) | 0.458 | -1.07 (inactive) | -0.702 (inactive) | 1.06 (inactive) | 0.35 (inactive) | 0.565 (inactive) | -0.562 (inactive) | -0.225 (inactive) | 0.16 | 0.109
NC(=O)[C@@H]1[C@H]2C(=O)O[C@H](c3ccccc3)[C@H](c3ccccc3)N2[C@H](c2ccccc2OCCO)[C@@]12C(=O)Nc1ccc(C#CCCO)cc12 | 0.888 | 1.27 | 0.133 | 0.448 | -3.68 | -0.945 | 0.783 (inactive) | -1.11 | 0.068 | 0.461 (inactive) | 1.06 | -1.45 (inactive) | -0.476 (inactive) | -0.58 (inactive) | -0.104 (inactive) | 0.895 (inactive) | 0.386 (inactive) | -0.318 (inactive) | -1.29 | -0.0048
COCCCNC(=O)[C@@]1(Cc2ccccc2)COC(c2ccc(OCCCO)cc2)=N1 | 0.654 | -0.598 | 1.02 | -0.35 | -1.04 | -1.11 | 0.154 (inactive) | -0.367 | -0.693 | 0.244 (inactive) | 0.515 | -0.0995 (inactive) | 0.141 (inactive) | 0.45 (inactive) | -0.499 (inactive) | -0.031 (inactive) | -0.13 (inactive) | 0.993 (inactive) | 1.22 | -0.098
COc1ccc([Si](C)(C)[C@H]2[C@H](CCn3cc(CCO)nn3)O[C@@]3(C(=O)N(Cc4cccc(N5C(=O)c6cccc7cccc5c67)c4)c4ccccc43)[C@@H]2C)cc1 | -1.05 | -0.354 | -4.39 | -2.83 | -4.51 | 1.6 | 2.9 (inactive) | -1.05 | -2.03 | -3.05 (inactive) | -2.74 | 0.425 (inactive) | -6.02 (inactive) | -0.455 (inactive) | 1.76 (inactive) | 2.16 (inactive) | 2.38 (inactive) | 1.74 (inactive) | -5.82 | 0.235
CC1C=C(CCCO)C=C(C(=O)OCCS(C)(=O)=O)C(C(=O)OCCS(C)(=O)=O)=CN1Cc1cccc(OC(F)(F)F)c1 (stereo not given) | 0.114 | 0.606 | 1.23 | -0.289 | -0.226 | 1.27 | -0.63 (inactive) | 0.186 | -0.0273 | -0.0746 (inactive) | -0.096 | -3.46 (inactive) | -0.0212 (inactive) | -2.15 (inactive) | 0.944 (inactive) | 0.309 (inactive) | 0.736 (inactive) | 0.503 (inactive) | 0.0364 | -0.0659
C=C(CCCC)/C(=C/C[C@@H](OC(=O)c1ccncc1)c1ccccc1OCCO)c1cc(C(=O)OC)ccc1OC | 0.0198 | 0.725 | 0.949 | -3.26 | -3.93 | 2.84 | -0.188 (inactive) | -0.497 | -1.14 | 0.17 (inactive) | -0.16 | 0.0793 (inactive) | -1.38 (inactive) | -0.455 (inactive) | 0.506 (inactive) | 0.111 (inactive) | 0.275 (inactive) | 0.223 (inactive) | -0.94 | 0.057
CC(C)C[C@H]1NC(=O)[C@H](C)NC(=O)[C@@]23C(=O)N[C@@H](Cc4ccccc4)C2[C@H](C)[C@@]2(C)O[C@H]2C3/C=C/C/C=C\CNC1=O (stereo not given in full) | -0.0541 | 0.392 | -0.17 | -0.36 | -0.659 | -0.482 | -0.752 (inactive) | -0.0616 | 1.34 | -0.271 (inactive) | -0.594 | -0.49 (inactive) | 0.0114 (inactive) | -0.401 (inactive) | 0.413 (inactive) | -0.837 (inactive) | -0.599 (inactive) | -0.555 (inactive) | 0.154 | 0.0822
COC(=O)[C@@]1(Cc2ccc(F)cc2)[C@H]2c3cc(C(=O)N(C)C)n(CCSCCO)c3C[C@H]2CN1C(=O)c1ccccc1 | -0.716 | -0.352 | 0.665 | -0.684 | -1.08 | -0.572 | -0.682 (inactive) | -0.0796 | 0.172 | -0.0793 (inactive) | -0.234 | -0.0857 (inactive) | -0.42 (inactive) | -0.467 (inactive) | 0.399 (inactive) | 0.0891 (inactive) | -0.514 (inactive) | -0.32 (inactive) | -0.107 | -0.234
COc1ccccc1CN1C(=O)c2ccccc2[C@@H](C(=O)NCC(C)C)[C@@H]1c1ccc(CO)cc1 | 0.467 | 0.796 | 0.306 | 0.869 | -2.01 | 0.962 | -1.09 (inactive) | 0.398 | 0.544 | -0.624 (inactive) | -1.4 | 0.352 (inactive) | 0.897 (inactive) | 0.769 (inactive) | 0.31 (inactive) | 0.777 (inactive) | 0.547 (inactive) | 0.347 (inactive) | 1.02 | -0.104
Cc1ccc(S[C@]2(C(=O)NCc3ccccc3)CC(=O)N(C3Cc4ccccc4C3)[C@@H]2c2ccc(CO)cc2I)cc1 | 1.38 | -0.196 | 1.54 | -2.33 | -1.52 | 0.353 | 0.698 (inactive) | -0.686 | -0.972 | -0.862 (inactive) | -0.0974 | -2.95 (inactive) | -2.61 (inactive) | -1.29 (inactive) | 0.761 (inactive) | -2.63 (inactive) | 0.964 (inactive) | 1.52 (inactive) | -1.89 | -0.315
COC(=O)[C@@]1(Cc2ccccc2)[C@H]2c3cc(C(=O)N4CCCC4)n(CCO)c3C[C@H]2CN1C(=O)c1ccccc1 | -0.258 | 0.577 | 0.345 | -0.867 | 0.688 | 0.844 | 0.671 (inactive) | 0.0245 | -0.77 | -0.103 (inactive) | 0.445 | 0.192 (inactive) | -0.892 (inactive) | -1.2 (inactive) | 0.259 (inactive) | -0.483 (inactive) | 0.355 (inactive) | 1.05 (inactive) | 0.309 | 0.202
CC(C)NC(=O)[C@@]1(Cc2ccccc2I)c2ccccc2C(=O)N(Cc2ccccc2C(F)(F)F)[C@H]1c1ccc(CO)cc1 | 0.325 | 1.77 | 0.289 | -1.43 | -1.66 | 0.347 | 0.536 (inactive) | -0.476 | 0.749 | 0.444 (inactive) | 0.406 | 0.835 (inactive) | 1.09 (inactive) | -0.327 (inactive) | 0.82 (inactive) | -0.272 (inactive) | 0.52 (inactive) | -0.319 (inactive) | 0.508 | -0.206
C[N+](C)(C)CCCCCCNC(=O)[C@@H]1C[C@@H]2C(=O)NCC(=O)N2[C@@H]1c1ccc(O)cc1 | -0.261 | -0.166 | 0.517 | -0.0232 | 0.0324 | -1.58 | 0.251 (inactive) | -0.0725 | -0.534 | 0.28 (inactive) | 0.811 | 0.0566 (inactive) | 0.562 (inactive) | -1.45 (inactive) | -0.447 (inactive) | 0.311 (inactive) | 0.182 (inactive) | 0.128 (inactive) | 0.203 | -0.128
